Measurements published in PubChem BioAssay AID1159580 (chemical genetic matrix, 2015).
About 2,000 (36%) of roughly 5,500 compounds were called active. About 18% were inconclusive and are not listed. Rule as the data show it: active = normalized growth mostly below about 0.91 (no sharp cut-off); inconclusive = no clear call, values can overlap the other calls; inactive = mostly above about 0.92. Some of the results follow.

Test: chemical genetic growth profiling, strain panel (AID 1159580);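 also: tested at 20 µM; growth read once vehicle control cultures reached saturation at 30 °C; 1 = growth at the plate median or of vehicle wells; lower values mean less growth of the strain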
Settings: growth OD

Measured: normalized growth

COc1ccc(C2CC(=O)c3ccc(OC)cc3O2)cc1 (centres undefined)
inactive: S. cerevisiae deletion strains, locus YKL068W, stronger effect = lower value 0.97 | S. cerevisiae deletion strains, locus YKL085W, strain MDH1 (second series), stronger effect = lower value 0.982 | S. cerevisiae deletion strains, locus YKL085W, strain MDH1, stronger effect = lower value 0.982 | S. cerevisiae deletion strains, locus YKL160W, strain elf1, stronger effect = lower value 0.908 | S. cerevisiae deletion strains, locus YKL190W, strain CNB1, stronger effect = lower value 0.948 | S. cerevisiae deletion strains, locus YKR026C, strain gcn3, stronger effect = lower value 0.931 | S. cerevisiae deletion strains, locus YKR091W, strain srl3, stronger effect = lower value 0.968 | S. cerevisiae deletion strains, locus YLL001W, strain dnm1, stronger effect = lower value 0.938 | S. cerevisiae deletion strains, locus YLL026W, stronger effect = lower value 0.932 | S. cerevisiae deletion strains, locus YLL041C, strain sdh2, stronger effect = lower value 0.958 | S. cerevisiae deletion strains, locus YLR027C, strain aat2, stronger effect = lower value 0.93 | S. cerevisiae deletion strains, locus YLR039C, strain RIC1, stronger effect = lower value 0.811 | S. cerevisiae deletion strains, locus YLR058C, strain SHM2, stronger effect = lower value 0.901 | S. cerevisiae deletion strains, locus YLR102C, strain apc9, stronger effect = lower value 0.951 | S. cerevisiae deletion strains, locus YLR262C, strain YPT6 (second series), stronger effect = lower value 0.912 | S. cerevisiae deletion strains, locus YLR262C, strain YPT6, stronger effect = lower value 0.872 | S. cerevisiae deletion strains, locus YLR342W, strain FKS1, stronger effect = lower value 0.936 | S. cerevisiae deletion strains, locus YLR357W, strain rsc2, stronger effect = lower value 0.902 | S. cerevisiae deletion strains, locus YLR370C, strain arc18, stronger effect = lower value 0.947 | S. cerevisiae deletion strains, locus YLR371W, strain rom2, stronger effect = lower value 0.938 | S. cerevisiae deletion strains, locus YLR384C, strain iki3, stronger effect = lower value 0.952 | S. cerevisiae deletion strains, locus YML016C, strain PPZ1, stronger effect = lower value 0.959 | S. cerevisiae deletion strains, locus YML124C, strain tub3, stronger effect = lower value 0.952 | S. cerevisiae deletion strains, locus YMR058W, strain fet3, stronger effect = lower value 0.932 | S. cerevisiae deletion strains, locus YMR078C, strain ctf18, stronger effect = lower value 0.93 | S. cerevisiae deletion strains, locus YMR125W, strain sto1, stronger effect = lower value 0.967 | S. cerevisiae deletion strains, locus YMR129W, stronger effect = lower value 0.956 | S. cerevisiae deletion strains, locus YMR223W, strain ubp8, stronger effect = lower value 0.92 | S. cerevisiae deletion strains, locus YMR231W, strain pep5, stronger effect = lower value 0.993 | S. cerevisiae deletion strains, locus YMR307W, strain GAS1, stronger effect = lower value 0.649 | S. cerevisiae deletion strains, locus YNL067W, strain RPL9B, stronger effect = lower value 0.87 | S. cerevisiae deletion strains, locus YNL128W, strain TEP1, stronger effect = lower value 0.9 | S. cerevisiae deletion strains, locus YNL209W, strain ssb2, stronger effect = lower value 0.965 | S. cerevisiae deletion strains, locus YNL248C, strain rpa49, stronger effect = lower value 0.921 | S. cerevisiae deletion strains, locus YNL250W, strain rad50, stronger effect = lower value 0.939 | S. cerevisiae deletion strains, locus YNL271C, strain bni1, stronger effect = lower value 0.937 | S. cerevisiae deletion strains, locus YNL298W, strain CLA4, stronger effect = lower value 0.934 | S. cerevisiae deletion strains, locus YNL322C, strain KRE1 (second series), stronger effect = lower value 0.969 | S. cerevisiae deletion strains, locus YNR049C, strain mso1, stronger effect = lower value 0.97 | S. cerevisiae deletion strains, locus YNR052C, strain pop2, stronger effect = lower value 0.944 | S. cerevisiae deletion strains, locus YOL012C, strain htz1 0.489 | S. cerevisiae deletion strains, locus YOL147C, strain pex11, stronger effect = lower value 0.94 | S. cerevisiae deletion strains, locus YOR001W, strain rrp6, stronger effect = lower value 0.917 | S. cerevisiae deletion strains, locus YOR061W, strain CKA2, stronger effect = lower value 0.955 | S. cerevisiae deletion strains, locus YOR069W, strain VPS5, stronger effect = lower value 0.979 | S. cerevisiae deletion strains, locus YOR070C, strain gyp1, stronger effect = lower value 0.934 | S. cerevisiae deletion strains, locus YOR080W, strain dia2, stronger effect = lower value 0.957 | S. cerevisiae deletion strains, locus YOR106W, strain vam3, stronger effect = lower value 0.887 | S. cerevisiae deletion strains, locus YOR136W, strain idh2, stronger effect = lower value 0.954 | S. cerevisiae deletion strains, locus YOR144C, strain elg1, stronger effect = lower value 0.938 | S. cerevisiae deletion strains, locus YOR231W, strain MKK1, stronger effect = lower value 0.881 | S. cerevisiae deletion strains, locus YOR265W, strain rbl2, stronger effect = lower value 0.952 | S. cerevisiae deletion strains, locus YOR316C, strain cot1, stronger effect = lower value 0.939 | S. cerevisiae deletion strains, locus YPL106C, strain sse1, stronger effect = lower value 0.856 | S. cerevisiae deletion strains, locus YPL240C, strain hsp82, stronger effect = lower value 0.951 | S. cerevisiae deletion strains, locus YPL241C, strain CIN2, stronger effect = lower value 0.985 | S. cerevisiae deletion strains, locus YPL256C, strain CLN2, stronger effect = lower value 0.882 | S. cerevisiae deletion strains, locus YPR119W, strain clb2, stronger effect = lower value 0.969 | S. cerevisiae deletion strains, locus YPR141C, strain kar3, stronger effect = lower value 0.975
active: S. cerevisiae deletion strains, locus YKR001C, strain vps1, stronger effect = lower value 0.876 | S. cerevisiae deletion strains, locus YLR113W, strain HOG1, stronger effect = lower value 0.851 | S. cerevisiae deletion strains, locus YLR221C, strain rsa3, stronger effect = lower value 0.899 | S. cerevisiae deletion strains, locus YLR258W, strain gsy2, stronger effect = lower value 0.91 | S. cerevisiae deletion strains, locus YLR268W, strain sec22, stronger effect = lower value 0.832 | S. cerevisiae deletion strains, locus YLR320W, strain mms22, stronger effect = lower value 0.742 | S. cerevisiae deletion strains, locus YLR330W, strain CHS5, stronger effect = lower value 0.844 | S. cerevisiae deletion strains, locus YLR342W, strain FKS1 (second series), stronger effect = lower value 0.705 | S. cerevisiae deletion strains, locus YLR418C, strain cdc73, stronger effect = lower value 0.66 | S. cerevisiae deletion strains, locus YML032C, strain rad52, stronger effect = lower value 0.889 | S. cerevisiae deletion strains, locus YML120C, strain ndi1, stronger effect = lower value 0.869 | S. cerevisiae deletion strains, locus YMR205C, strain PFK2, stronger effect = lower value 0.842 | S. cerevisiae deletion strains, locus YMR263W, strain SAP30, stronger effect = lower value 0.869 | S. cerevisiae deletion strains, locus YNL071W, strain lat1, stronger effect = lower value 0.727 | S. cerevisiae deletion strains, locus YNL153C, strain GIM3, stronger effect = lower value 0.847 | S. cerevisiae deletion strains, locus YNL183C, strain NPR1, stronger effect = lower value 0.802 | S. cerevisiae deletion strains, locus YNL233W, strain BNI4, stronger effect = lower value 0.804 | S. cerevisiae deletion strains, locus YNL307C, strain MCK1, stronger effect = lower value 0.668 | S. cerevisiae deletion strains, locus YOL006C, strain TOP1, stronger effect = lower value 0.394 | S. cerevisiae deletion strains, locus YOR083W, strain WHI5, stronger effect = lower value 0.865 | S. cerevisiae deletion strains, locus YOR184W, strain ser1, stronger effect = lower value 0.799 | S. cerevisiae deletion strains, locus YOR270C, strain vph1, stronger effect = lower value 0.675 | S. cerevisiae deletion strains, locus YOR290C, strain snf2, stronger effect = lower value 0.822 | S. cerevisiae deletion strains, locus YPL051W, strain arl3, stronger effect = lower value 0.887 | S. cerevisiae deletion strains, locus YPL055C, strain LGE1, stronger effect = lower value 0.754 | S. cerevisiae deletion strains, locus YPL078C, strain atp4, stronger effect = lower value 0.888 | S. cerevisiae deletion strains, locus YPR163C, strain tif3, stronger effect = lower value 0.797 | S. cerevisiae deletion strains, locus YPR167C, strain met16, stronger effect = lower value 0.889 | S. cerevisiae deletion strains, strain wtn01, stronger effect = lower value 0.887 | S. cerevisiae strains, strain wild type, stronger effect = lower value 0.89
